In PubChem BioAssay (NCI):
The panel holds about 79,000 compounds, 15% with a hit somewhere; the sample as a whole holds those more often. Rule as the data show it: active = growth inhibition above about 70%; inactive = the rest.

How the values were obtained:
[1] = NCI Yeast Anticancer Drug Screen. Data for the rad50 strain (AID 155);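 also: 0% = growth of vehicle-only cultures of the same strain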; details: S. cerevisiae rad50 strain growth inhibition; at 50.0 µM; hits give high values
In short: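 Yeast carrying a defined DNA repair defect were exposed to test compounds, and growth was compared with vehicle-treated controls to give percent inhibition.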

[2] = NCI Yeast Anticancer Drug Screen. Data for the mec2-1 strain (AID 157); details: S. cerevisiae mec2-1 strain, at 50.0 µM, hits give high values
In short: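 Test agents were screened against the mec2-1 yeast strain, with defined DNA repair or cell cycle alteration. Growth was scored as inhibition against vehicle-only controls.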

[3] = NCI Yeast Anticancer Drug Screen. Data for the sgs1 mgt1 strain (AID 161);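 also: 0% = growth of cultures given vehicle only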; details: S. cerevisiae sgs1 mgt1 strain, at 50.0 µM, hits give high values
In short: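 Inhibition of yeast growth, normalised to vehicle-treated controls, is reported for a strain bearing genetic alterations in DNA damage repair.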

[4] = NCI Yeast Anticancer Drug Screen. Data for the cln2 rad14 strain (AID 165);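 also: 0% = growth equal to vehicle treated cultures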; details: S. cerevisiae cln2 rad14 strain, at 50.0 µM, hits give high values
In short: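 Growth of compound-exposed yeast (cln2 rad14 genotype) measured and expressed as inhibition relative to vehicle.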

[5] = NCI Yeast Anticancer Drug Screen. Data for the bub3 strain (AID 167); details: S. cerevisiae bub3 mutant strain, at 50.0 µM, hits give high values
In short: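 Compounds were applied to a genetically altered yeast strain carrying a cell-cycle control defect. Growth inhibition was scored against vehicle-treated controls.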

[6] = NCI Yeast Anticancer Drug Screen. Data for the mlh1 rad18 strain (AID 175); details: S. cerevisiae mlh1 rad18 strain growth inhibition; at 50.0 µM; hits give high values
In short: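 In this whole-cell yeast screen, a strain with altered DNA damage repair is challenged with compound, and its growth is measured against matched vehicle-treated controls.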

Measured: growth inhibition

CNC(=O)c1ccc(/C=C/c2c[nH]c3ccccc23)[n+](C)c1
inactive: [1] -24.9% | [2] -7.9% | [3] -9.05% | [4] -11.2% | [5] -2.65% | [6] -13.3%

CN(C)/N=N/c1nc2c(c(=O)n(C)c(=O)n2C)n1C
inactive: [1] -2.25% | [2] 20.2% | [3] -8.8% | [4] 5.05% | [5] -5.4% | [6] 15.7%

Nn1c(SSSSc2nnc(-c3ccccc3)n2N)nnc1-c1ccccc1
inactive: [1] -12.8% | [2] 3.85% | [3] -27.2% | [4] -19.7% | [5] 14.6% | [6] 4%

CC/C(=N/O)C(C)C(=O)CCC(=O)Nc1ccc(Cl)cc1 (stereo unspecified)
inactive: [1] -11.6% | [2] -7% | [3] 0.15% | [4] 7.35% | [5] 8.15% | [6] -5.65%

C1CSC(SCCCSC2SCCCS2)SC1
inactive: [1] -4.1% | [2] 5.3% | [3] -9.9% | [4] -7.1% | [5] -12.2% | [6] -14.1%

Cc1nc(C(N)=S)sc1C(=O)CC(=O)C(=O)Nc1c(C(C)C)cccc1C(C)C
inactive: [1] -28.1% | [2] -41.6% | [3] -31.8% | [4] -24.9% | [5] -8.55% | [6] -22.1%

Cc1ccc(N=c2cc(-c3ccccc3)oc3ccccc23)cc1
inactive: [1] 11.9% | [2] -1.25% | [3] 11.7% | [4] 3.7% | [5] 12.7% | [6] 20.4%

CN(C)C(=O)C1CCNCC1
inactive: [1] 2.5% | [2] -2.1% | [3] -4.15% | [4] -9.5% | [5] -11.3% | [6] 3.45%

COCC1C(COC)C2CCC1C2(Cc1ccccc1)Cc1ccccc1 (stereo unspecified)
inactive: [1] 1.4% | [2] 12.4% | [3] 18.1% | [4] -45.4% | [5] 0% | [6] -7.2%

O=S1(=O)C=CC(N/N=C/c2cc(Cl)cc(Cl)c2)=C1
inactive: [1] 37.7% | [2] 9.3% | [3] 20.5% | [4] -38.2% | [5] 26.9% | [6] 26.6%

O=C(O)c1ccccc1/C=N/NC1=NCCCCN1
inactive: [1] -46.8% | [2] -23.4% | [3] -29.4% | [4] -9.65% | [5] -7.55% | [6] -33.1%

CCN(CC)CC#CCOc1ccc(/C=C/c2ccccn2)cc1
inactive: [1] 0.35% | [2] -13.4% | [3] 7.1% | [4] -14% | [5] 5.65% | [6] -21.4%

Nc1cccc(Oc2ccc([N+](=O)[O-])cc2)c1
inactive: [1] 16.9% | [2] 25% | [3] 28.3% | [4] 17.2% | [5] 32.5% | [6] 24.7%

COc1c(N)c(C)nc(Cl)c1C#N
inactive: [1] -10.1% | [2] 2.95% | [3] -2.7% | [4] -1.05% | [5] -0.75% | [6] 8.9%

COc1cccc(/C=C\C(=O)c2ccccc(=O)c2O)c1OC
inactive: [1] 34.5% | [2] 23.4% | [3] 36.8% | [4] -5.4% | [5] 40.5% | [6] 40.9%

Cc1ccc(C(C)C)cc1NC=O
inactive: [1] -6.55% | [2] -13.3% | [3] -20.1% | [4] 0.05% | [5] -2.6% | [6] 5.4%

CCOC(=O)/C=C\C(=O)OCC
inactive: [1] 29.7% | [2] 2.55% | [3] 9.35% | [4] 10% | [5] 9.95% | [6] -1.1%

CC(C)C(/C=C/c1ccccc1)=N\NC(=S)NN
inactive: [1] -5.25% | [2] -5.9% | [3] 17.1% | [4] 13.4% | [5] 26.6% | [6] 32.4%

N#CC(C#N)CN(C1=NCCO1)c1cccc2c1CCCC2
inactive: [1] -16.6% | [2] 8.4% | [3] -3.6% | [4] -24.6% | [5] -12.4% | [6] 14.3%

Cc1ccc(C(O)c2ccccc2)cc1 (stereo unspecified)
inactive: [1] 25.4% | [2] 6.55% | [3] 17.4% | [4] -61.6% | [5] 1.4% | [6] 9.5%

CCCCCCCCCCCC(=O)OCCS(=O)(=O)CCOC(=O)CCCCCCCCCCC
inactive: [1] 30% | [2] 4.35% | [3] -1.2% | [4] -23.9% | [5] 15.4% | [6] 22.2%

CC(=O)OCC1OC(n2cnc3c(=S)nc[nH]c32)C(OC(C)=O)C1N(C)C(C)=S (stereo unspecified)
inactive: [1] 38.5% | [2] -4% | [3] 37.6% | [4] 9.85% | [5] 1.25% | [6] 12.6%

N#CC(C#N)N=Cc1ccncc1
inactive: [1] 14.2% | [2] 12.2% | [3] -21.6% | [4] -12.8% | [5] -1.1% | [6] -29.2%

O=S(=O)(c1cccc(C(F)(F)F)c1)N(CCCCN(S(=O)(=O)c1cccc(C(F)(F)F)c1)S(=O)(=O)c1cccc(C(F)(F)F)c1)S(=O)(=O)c1cccc(C(F)(F)F)c1
inactive: [1] -13.8% | [2] -11.6% | [3] -20.7% | [4] -20.2% | [5] -19.2% | [6] -6.6%

[Cl][Pt+2][Cl].[NH-]C1CCCC1[NH-] (stereo unspecified)
inactive: [1] 13.8% | [2] 9% | [3] 20.9% | [4] 3.8% | [5] 21.9% | [6] 36.8%

CC(C)N(C(=O)C12C3C4C1C1C2C3C41C(=O)C(C)(C)C)C(C)C (stereo unspecified)
inactive: [1] 43% | [2] 28.9% | [3] 52% | [4] 61% | [5] 41% | [6] 50.8%

Cc1cccc(C)c1Nc1nc(C)c(C(=O)CC(=O)C(=O)Nc2c(C(C)C)cccc2C(C)C)s1
inactive: [1] 18.3% | [2] -6.35% | [3] 46.3% | [4] -15.7% | [5] -3.55% | [6] 19.6%

Cc1ccc(P(=O)(O)O)cc1C
inactive: [1] -18.2% | [2] -7.3% | [3] 0.3% | [4] -2.1% | [5] -7.75% | [6] -10.4%

CS(=O)(=O)O[C@H]1[C@H](O)c2ccccc2[C@@H]1N=[N+]=[N-]
inactive: [1] 13.5% | [2] 3.95% | [3] -2.05% | [4] -3% | [5] -10.2% | [6] -51.4%

CC(C)C(O)C(C)(C)C(O)C#N (stereo unspecified)
inactive: [1] 18.1% | [2] -1.2% | [3] -0.1% | [4] -2.45% | [5] 0.4% | [6] 7.7%

O=S(=O)(O)c1cc(N=Nc2cc(S(=O)(=O)O)c3cccnc3c2O)ccc1/C=C/c1ccc(N=Nc2cc(S(=O)(=O)O)c3cccnc3c2O)cc1S(=O)(=O)O.[Na+].[Zn+2]
inactive: [1] -15.2% | [2] -8.65% | [3] -9.85% | [4] -75.6% | [5] -44% | [6] -86.7%

CCCCCCCC(NC(C)=O)(C(=O)OCC)C(=O)OCC
inactive: [1] -9.25% | [2] -19.1% | [3] -4.55% | [4] -29.9% | [5] 6.75% | [6] -28.8%

COc1cc2c(cc1OC)C(Cc1cc(Br)c(OC)c(OC)c1)=[N+](C)CC2
inactive: [1] 1.65% | [2] 4.4% | [3] -12.4% | [4] 9.65% | [5] 1.05% | [6] 11.2%

O=c1cnn(C2OC(CO)C(O)C2O)c(=S)[nH]1 (stereo unspecified)
inactive: [1] -4.45% | [2] -1.45% | [3] 28.6% | [4] 1.25% | [5] 26.1% | [6] -96.5%

Cn1c(=O)c2[nH]c(SCCN3CCOCC3)nc2n(C)c1=S
inactive: [1] -23.4% | [2] -47.2% | [3] -25.6% | [4] 14.2% | [5] -66.2% | [6] -4.95%

CCCNC(=S)NNC(N)=O
inactive: [1] 2.5% | [2] 7.35% | [3] -9.05% | [4] 6.15% | [5] -11.2% | [6] 12.2%
